Screens: PubChem, National Center for Advancing Translational Sciences (NCATS)
This is a sample that favours compounds with a hit; in the whole collection about 2.9% have one here.
SNCA expr inh: SNCA gene expression inhibition | AID 1671194 | HEK-293 SNCA-luciferase knock-in, luminescence, 24 h | 140,000 compounds, 0.17% hits | Potency, µM (top dose mostly 57.2 µM), for the others: at the top dose activity change, negative = inhibition, usual class: inhibitors;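 note: potency is the fitted concentration of half-maximal effect; plate controls were DMSO cells for no effect and cell-free wells for full effect; nearly all actives have a fitted effect of over 45% in size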
IP6K1 inh: inhibitors of human IP6K1; 140,000 compounds, 0.81% hits; activity change, % (series mostly up to about 58 µM); IP6K1 kinase, ADP-Glo luminescence, 2 h; active compounds read low; Q92551; AID 1645851; in the data active = activity change below about -25%; note: % is set by controls: 0 for no effect and ±100 for the full control effect
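ADP-Glo luminescence measures ADP made by human IP6K1 during a 2 h RT reaction with ATP/IP6 (mix at 1.3 mM/130 uM); top library doses 57.5 and 19.1 uM final.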
KDM5B inh: KDM5B demethylase inhibition | Q9UGL1 | 220,000 compounds, 2.6% hits | AID 1347165 | Potency, µM (highest dose often 57.7 µM), usual class: inhibitors | KDM5B demethylase, FDH-coupled NADH fluorescence (FDH is formaldehyde dehydrogenase); note: potency is the fitted concentration of half-maximal effect; 0% is about no effect; nearly all actives have a fitted effect of over 70% in size
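Measured: NADH fluorescence change, 30 min, RT. System: KDM5BΔAP 200 nM final, H3K4me3 peptide, α-KG, Fe(II), ascorbate, NAD⁺ plus FDH, pH 7.5 HEPES. Compounds: titrated, 10 min pre-incubation with enzyme.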
HEK293 viab: cell viability loss counter-screen; HEK-293-SNCA-luc viability, GF-AFC fluorescence, 24 h; Potency, µM (top dose mostly 57.1 µM), without a hit: top-dose activity change, negative = cytotoxicity, actives largely listed as cytotoxic; 150,000 compounds, 0.12% hits; AID 1671193;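 note: potency is the fitted concentration of half-maximal effect; 0% = DMSO-treated cells and -100% = medium-only wells without cells; nearly all actives have a fitted effect of over 30% in size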
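HEK-293-SNCA-luc cells (1500/well) plated 24 h, then exposed 24 h to a dilution series; GF-AFC added 30 min at 37C, fluorescence 405/540 nm; normalised to medium-only and DMSO wells, Hill fit.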
An asterisk follows results filed as active; i = inactive; ? = inconclusive; . = not tested or not shown; [ ] = another dose, or the depositor's remark. Unless noted, calls come from the whole dose curve; as a rule, active = well fitted curve in the direction sought with a large enough effect; inconclusive = small, poorly fitted or top-dose-only effect, or another doubt; inactive = no such curve, though single readings can be large; an effect the other way counts as inactive or inconclusive.

SMILES	SNCA expr inh	IP6K1 inh	KDM5B inh	HEK293 viab
CSc1ccc(-c2ccc3c(c2)C(=O)N2CCN(C(=O)C4CCCCC4)C[C@@H]2C(=O)N3)cc1	-8%	0	28µM*	0%
O=C(CCc1cc(Cl)no1)N1CCc2nc3cc(-c4ccccc4)[nH]n3c(=O)c2C1	?	0	7.9µM*	5%
Cc1cn2nc(C(=O)NCc3ccccc3F)cc2c(N(C)Cc2ccccc2)n1	-30%	-6	14µM*	-1%
O=C(NCc1ccco1)[C@@H]1Cc2nc[nH]c2CN1Cc1cccnc1	-6%[87.6 µM]	2	?	7%[87.6 µM]
Cc1cc(NCc2cncn2CC(C)C)n2nc(C)cc2n1	4%	7	?	-9%
COc1cccc(-c2nc(SCc3cc(=O)c4cc(C)cc(C)c4[nH]3)n[nH]2)c1	.	.	i	.
CC(C)n1ncc2cc(C(=O)NCc3ccc(OC(F)F)cc3)cnc21	.	.	i	.
COCCOCC1(CNCC2CCCC2)C[C@@H](O)[C@@H](O)C1 (some centres undefined)	14%[87.6 µM]	8	i	0%[87.6 µM]
COc1ccccc1N1CCN(c2nc3ccc(C)cc3nc2-n2nc(C)cc2C)CC1	5%	1	?	-1%
CC(NC(=O)CCC1CCCCC1)C1CCCO1 (centres undefined)	.	.	i	.
Cc1ccc(C#N)c(N2CCCC(c3n[nH]c(=O)n3-c3ccccc3)C2)n1 (centres undefined)	22%	-1	32µM*	3%
O=S(=O)(c1cccnc1)N1CCc2onc(-c3cccc4ccccc34)c2C1	9%	7	32µM*	5%
COc1ccc(OC)c(CN2CCNc3cc(-c4ccccc4)ncc3C2)c1	12%[87.6 µM]	-16	i	?
CCCN(C)c1nccnc1OC1CCN(C(=O)c2ccccc2OC)C1 (centres undefined)	29%	12	28µM*	-9%
O=C(Nc1cccc(NC(=O)c2ccccc2Cl)c1)c1cccc(Br)c1	-5%	5	i	5%
CCc1ccc(NC(=O)Cn2c(=O)c(CNc3ccccc3)cc3cc(OC)c(OC)cc32)cc1	-30%	-11	?	-6%
Cc1nn2c(c1-c1ccccc1-c1ccccc1)N(Cc1ccc(O)cc1)CCC2	?	6	28µM*	?
CCc1ccc(NC(=O)c2cc3n(n2)CC(c2ccc4c(c2)OCO4)OC3)cc1 (centres undefined)	-20%	-1	32µM*	1%
Cc1ccccc1-c1ccc2ccccc2n1	.	.	i	.
Cc1ccc(NC(=O)c2cc(=O)c3ccc(C)c(C)c3o2)cc1	.	.	i	.
CCCc1noc(-c2ccn3c(CNC(=O)c4ccc(CC)cc4)nnc3c2)n1	42%	40	25µM*	9%
COc1cccc(NC(=O)N2CC[C@@H](CC(=O)O)[C@@H](CC3=NCCc4cc(OC)c(OC)cc43)C2)c1	14%	-3	i	1%
Cc1cccc(S(=O)(=O)N2CCCN(C)c3ccccc32)c1	-19%	-6	i	-1%
Cc1ccc(NC(=O)Nc2ccccc2)c(=O)n1CC(=O)N1CCN(c2ccccc2)CC1	6%	-6	28µM*	10%
O=C1Nc2ccc(-c3ccccc3F)cc2C(=O)N2CCN(C(=O)c3ccco3)C[C@@H]12	-8%[87.6 µM]	-1	35µM*	0%[87.6 µM]
SMILES	SNCA expr inh	IP6K1 inh	KDM5B inh	HEK293 viab
COc1cccc(C(=O)NCc2nnc3c(-c4nc(C)no4)cccn23)c1	-10%	8	28µM*	-11%
O=C(NCc1nnc2ccc(-c3ccccc3)nn12)c1ccncc1	?	-5	28µM*	4%
CNC(=O)c1cccc(-c2cnc(Nc3ccccc3)c3c2CCO3)c1	172%[87.6 µM]	-18	32µM*	-17%[87.6 µM]
CCOC(=O)C1CCCN(C(=O)c2ccc3c(c2)sc2nc(-c4ccc(C)cc4C)cn23)C1 (centres undefined)	33%	-3	i	-12%
CN(C)c1ccc(-c2nc(C3CC(=O)N(c4ccc(F)cc4)C3)no2)cc1 (centres undefined)	9%	-3	32µM*	5%
O=C(c1cc(Br)cn2ccnc12)N1CCC(N2CCNC2=O)CC1	-7%	-11	?	-13%
Cc1ccc(N2C(=O)N[C@@H]3CCN(C(=O)CC4(CC(=O)O)CCCC4)[C@@H]3C2=O)cc1	3%[87.6 µM]	5	i	3%[87.6 µM]
